Compound activity as filed in PubChem BioAssay.
Tau fibril FP = inhibitors of human tau fibril formation; K18 P301L tau heparin fibrillization, Alexa594 FP, 6 h; Potency, µM (titrated, usually from 57.7 µM), for inactives: at the top dose activity, negative = inhibition, usual class: inhibitors; hit rate 0.39% among 280,000; note: potency is the fitted concentration of half-maximal effect; nearly all actives have a fitted effect of over 55% in size
Target sequence (P10636 561-689 P618L limits assumed): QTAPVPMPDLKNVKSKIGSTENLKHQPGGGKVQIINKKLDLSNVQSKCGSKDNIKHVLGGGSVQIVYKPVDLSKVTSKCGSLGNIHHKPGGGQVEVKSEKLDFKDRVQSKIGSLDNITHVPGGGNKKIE
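Recombinant K18 P301L […], labeled with Alexa 594 at 0.24 uM over 15 uM unlabeled; heparin inducer 20 uM final; 37 C, 6 hr; FP endpoint.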
Coupling enz = coupling enzyme interference in Giardia aldolase counter-screen. coupling enzyme system counterscreen, AmpLite Red fluorescence. activity change, negative = inhibition, % at 58.2 µM, hits read low. hit rate 0.67% among 290,000; in the data active = activity change below about -30%
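Fluorescence at 525 nm excitation and 598 nm emission measured inhibition of the coupled detection system without aldolase. Compounds (at 57.5 uM final) were preincubated 10 min at room temperature with coupling enzyme reagent before a 20 min substrate/AmpLite Red step.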
Tau fluor counter = counter-screen for tau fibril formation inhibitors | Potency, µM (doses to about 57.7 µM), inactives show at the highest dose activity change, negative = decrease | tau K18 P301L Alexa594 fluorescence, heparin fibrillization | hit rate 0.93% among 280,000; note: potency is the fitted concentration of half-maximal effect; nearly all actives have a fitted effect of over 55% in size
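Human tau K18 P301L (15 uM unlabeled, 0.24 uM Alexa 594-labeled) in 100 mM sodium acetate pH 7 with 20 uM heparin, 6 hr at 37 C. ThT 30 uM added, 1 hr ambient; Alexa 594 FP and total fluorescence read at 555/632 nm.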
G9a inh = inhibitors of human histone lysine methyltransferase G9a | Q96KQ7 | AID 504332 | G9a H3K9 monomethylation, AlphaScreen, 2 h | Potency, µM (series often up to 102 µM), without a hit: at the top dose activity, negative = inhibition, usual class: inhibitors | hit rate 8.8% among 350,000; note: potency is the fitted concentration of half-maximal effect; nearly all actives have a fitted effect of over 75% in size
Target sequence (Q96KQ7 913-1193 limits assumed): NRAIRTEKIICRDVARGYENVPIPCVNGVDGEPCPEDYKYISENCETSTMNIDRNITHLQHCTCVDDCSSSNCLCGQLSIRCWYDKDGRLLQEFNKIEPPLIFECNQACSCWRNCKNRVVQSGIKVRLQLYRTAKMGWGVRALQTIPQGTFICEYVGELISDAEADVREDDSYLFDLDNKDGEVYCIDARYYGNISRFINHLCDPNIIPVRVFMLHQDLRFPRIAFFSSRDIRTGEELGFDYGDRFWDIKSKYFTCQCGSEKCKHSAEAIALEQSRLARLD
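Compounds were preincubated with 20 nM G9a for 15 min, after which biotinylated H3K9 peptide (500 nM) and SAM (20 uM) started a 2 h room-temperature reaction. Monomethylated product was quantified by antibody-based AlphaScreen chemiluminescence.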
Tau fibril ThT = blocks human tau fibril formation measured by thioflavin T. Potency, µM (highest dose often 57.4 µM), without a hit: at the top dose activity, negative = inhibition, hits mostly inhibitors. recombinant tau K18 P301L, heparin-induced fibrillization, ThT fluorescence. P10636. hit rate 2.1% among 270,000; note: potency is the fitted concentration of half-maximal effect; nearly all actives have a fitted effect of over 55% in size
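Using a mix of unlabeled (15 uM) and Alexa 594-labeled (0.24 uM) tau K18 P301L, heparin-triggered fibrillization over 6 hr at 37 C was scored by ThT fluorescence.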
Sfp inh = blocks B. subtilis Sfp PPTase activity. Biochemical Sfp PPTase activity, qHTS. Potency, µM, inactives show largest response in the series, negative = inhibition, usual class: inhibitors. hit rate 3.5% among 310,000;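 note: the enzyme is Sfp with the accession as filed and its product quenches rhodamine fluorescence; potency is the fitted concentration of half-maximal effect; 0% = enzyme reaction without inhibitor and -100% = no enzyme wells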
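Step 1, compound plus 15 nM Sfp-PPTase, 15 min, room temperature. Step 2, add rhodamine-CoA (5 uM) and BHQ-2-YbbR (12.5 uM). Step 3, read 525/598 nm fluorescence at 0 and 30 min.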
* marks the source's active call; other numbers are inactive results; u = inconclusive; x = no result given; ! = not confirmed by another sample; [ ] = dose if it differs, or a comment. Only some compounds are listed: those with a hit (about 11% of all), similar ones and a draw of the others. Unless noted, calls come from the whole dose curve; as a rule, active = well fitted curve in the direction sought with a large enough effect; inconclusive = small, poorly fitted or top-dose-only effect, or another doubt; inactive = no such curve, though single readings can be large; an effect the other way counts as inactive or inconclusive. Unless noted, % is set by controls: 0 for no effect and ±100 for the full control effect.

SMILES	Tau fibril FP	Coupling enz	Tau fluor counter	G9a inh	Tau fibril ThT	Sfp inh
O=[N+]([O-])c1cccc(-c2csc(Nc3ccccc3)n2)c1	13.1%	-4.4	25.1µM*[quencher]	39.8µM*	u	-13.6%
COCCNC(=O)CCn1c(=O)c2cc(OC)c(OC)cc2n(CC(=O)Nc2ccc(Cl)cc2F)c1=O	1.9%	x	-10.9%	-7.5%[59 µM]	-1.5%	x
COc1ccccc1CCNC(=O)CCSc1nc(-c2ccco2)cc(C(F)(F)F)n1	-1.0%	0.8	-12.2%	18.9%[59 µM]	-5.2%	56.2µM*
CCC1(c2ccccc2)NC(=O)N(CC(=O)NCC2COc3ccccc3O2)C1=O (centres undefined)	x	x	x	-5.3%	x	x
COc1ccc(OC)c(NC(=O)CCN2CC(C)OC(C)C2)c1 (centres undefined)	-3.2%	1.3	-7.6%	25.8%	-5.2%	4.7%
OC1(c2ccc3ccccc3c2)CCN(Cc2ccccc2)C1 (centres undefined)	-2.1%	-3.6	-6.6%	-43.6%	7.0%	89.1µM*
O=C(N/N=C/c1cc([N+](=O)[O-])ccc1O)c1cccc2ccccc12	x	0.7	x	x	x	2.7%
Cc1c(C(=O)c2ccccc2C(=O)O)sc2ccccc12	x	0.0	x	-14.6%	x	11.6%
O=C(/C=C/c1c(Cl)cccc1Cl)n1cccn1	u	4.7	-13.5%	-38.7%[59 µM]	10µM*	u
Oc1c(N=Nc2ccccc2)sc2ccccc12	3.8%	-9.4	-22.6%	x	2.51µM*	1.2%
O=C(CNCc1cccs1)Nc1ccc(OC(F)(F)F)cc1	x	0.0	x	-12.5%[2.33 µM]	x	-27.4%
O=C1CSC(=S)N1/N=C/c1c(F)cccc1F	x	-1.5	x	50.1µM*	x	u
Cc1ccc(S(=O)(=O)NC(C)C(=O)Nc2ccc3c(c2)OCO3)cc1 (centres undefined)	x	1.0	x	50.1µM*	x	5.8%
COc1ccc(/C=N/NC(=O)c2ccc3c(c2)OCO3)cc1	x	-5.3	x	79.4µM*	x	-4.2%
CC(C)(C)c1cc(=O)n(-c2ccccc2)[nH]1	u	-3.5	-21.4%	44.7µM*	39.8µM*	u
CC(C)c1ccc(-c2cc(C(=O)NN3CCN(C)CC3)c3ccccc3n2)cc1	-3.1%	-4.3	4.4%	50.1µM*	15.1%	39.8µM*
CCC1(c2ccccc2)NC(=O)N(CC(=O)Nc2cc(S(=O)(=O)N3CCCCC3)ccc2N(C)C)C1=O (centres undefined)	x	x	x	-36.7%	x	x
CCOC(=O)CNC1CC(=O)N(c2cccc(Cl)c2)C1=O (centres undefined)	-4.1%	1.7	-6.9%	10µM*	-5.9%	-29.8%
COC(=O)C1=C(C)N=c2s/c(=C/c3ccoc3)c(=O)n2C1c1ccccc1 (centres undefined)	1.7%	0.2	-18.2%	u	u	79.4µM*
S=c1[nH]nc(-c2cccnc2)o1	-2.8%	2.2	3.9%	u	0.4%	56.2µM*
CC1Cc2c([nH]c3ccccc23)C2c3ccccc3CN12 (centres undefined)	x	-0.1	x	25.1µM*	x	-9.2%
COc1cc(OC)c(OC)cc1CN1CCCC(C(=O)N2CCCC2)C1 (centres undefined)	x	-2.3	x	10µM*	x	-23.7%
CCNc1nc(-c2ccc(OC(F)F)cc2)c(C)s1	-2.5%	0.0	u	39.8µM*	u	u
C=CCOC(=O)N[C@H](c1cccc(C(F)(F)F)c1)C(C(C)=O)C(C)=O	4.7%	1.7	-1.7%	x	1.7%	-0.3%
COc1ccc(NC(=O)c2ccc(CN3CCN(c4ccccc4)CC3)cc2)cc1OC	13.2%	-0.4	-26.9%	-29.0%[59 µM]	u	-8.4%
SMILES	Tau fibril FP	Coupling enz	Tau fluor counter	G9a inh	Tau fibril ThT	Sfp inh
O=c1c2oc3ccccc3c2n(Cc2ccccc2)c(=O)n1Cc1ccc2c(c1)OCO2	-14.5%	x	-21.4%	4.5%[59 µM]	-7.1%	x
O=C(CN1CCCCC1)Nc1cccc(Cl)c1	2.5%	1.5	1.3%	-9.4%	-1.4%	18.5%
Cc1nc2ccccn2c(=O)c1CCN1CCC(C(=O)c2ccc(F)cc2)CC1	u	-1.1	-11.8%	12.8%[59 µM]	-6.6%	7.7%
O=C(NC1CCCCC1)C(c1ccccn1)N(C(=O)c1csnn1)C1CCCCC1 (centres undefined)	-7.5%	1.5	-8.8%	22.3%	-13.8%	19.6%
Cc1ccccc1OCC(=O)NN1Cc2ccccc2C1=N	0.2%	-1.3	-3.9%	-37.3%	-3.4%	11.8%
COc1ccc(-c2cc(-c3c(O)c(OC)c4occc4c3OC)[nH]n2)cc1	14.1%	-4.1	12.6µM*[quencher]	15.5%[12.7 µM]	11.2µM*	u
COc1ccc(CNCCC(c2ccccc2)c2ccc3c(c2)OCO3)cc1 (centres undefined)	-2.1%	-5.8	-4.1%	20µM*	-14.5%	35.5µM*
CCn1c(C(=O)NCc2cc(Br)ccc2OC)cc2oc3ccccc3c21	-9.5%	x	-23.1%	-8.3%[59 µM]	-16.0%	x
Cc1cccc(NC(=O)N2C3CCCC2CC(NC(=O)C(C)(C)C)C3)c1 (centres undefined)	x	4.4	x	31.4%	x	-5.0%
COc1ccccc1CN1CCC2(CC1)CCN(S(=O)(=O)c1ccccc1)CC2	x	0.7	x	-3.0%[12.7 µM]	x	9.1%
Cc1occc1-c1nnc(SCC(=O)c2ccc(F)cc2)n1Cc1ccco1	u	-1.8	-16.2%	10µM*	u	u
COc1cc(OC)cc(C(=O)Nc2ccc(NC(=O)c3ccco3)c(C)c2)c1	x	-0.5	x	50.1µM*	x	11.2%
O=C(C1=C(O)C(=O)N(CCN2CCOCC2)C1c1cccc(Br)c1)c1cccs1 (centres undefined)	x	1.3	x	56.2µM*	x	3.3%
CCc1cccc(NC(=O)CN2C(=O)COc3ccc(S(=O)(=O)N4CCC(C)CC4)cc32)c1	-5.5%	x	-26.0%	6.4%[59 µM]	5.7%	x
CC1=NN=C(c2ccccc2)C(c2c[nH]c3ccccc23)N1O (centres undefined)	12.2%	-2.9	7.5%	u	3.1%	27.0%
COc1ccc(C(=O)/C=C/c2ccc(OC)cc2OC)c(O)c1	-5.0%	0.0	-29.5%	u	17.8µM*	u
Cc1cn(C2CCC(CO)O2)c(=O)[nH]c1=O (centres undefined)	-10.2%	0.0	-11.5%	25.0%	-4.7%	12.7%
COC(=O)CCCC(=O)N1CCCC(C(=O)c2ccc(OC)cc2C)C1 (centres undefined)	1.1%	2.1	-3.7%	u	4.6%	5.9%
